Assay results taken from PubChem BioAssay.
For part of these data: Results with a measured potency or affinity are listed apart. Activity calls are given as the source filed them.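 How the source made its calls, unless noted: active means calcium signal ratio cut to more than 3 SD under the fully stimulated control mean yet still positive, in both repeats and the primary screen; inactive means the rest.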

Columns and labels:
[1] = tested on: TRPC4 beta (transient receptor potential cation channel C4), mouse; assay: TRPC4 cation channel opening, retest – cell-based, Fluo4 calcium, HEK293 TRPC4beta/mu-opioid, duplicates, 10 µM, confirmation (AID 2426;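 active means fluorescence ratio normalized to control raised more than 50% in primary screen plus both repeat runs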;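 on activation: percent rise of integrated ratio over buffer wells lacking compound which define 0%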); settings: Fluo4 calcium fluorescence, at 10 µM; stronger effect = higher value
[2] = tested on: transient receptor potential cation channel C4 beta (TRPC4), mouse; assay: TRPC4 cation channel opening, second retest – cell-based, second round, Fluo4, HEK293 TRPC4beta/mu-opioid, 1 µM, confirmation (AID 2461;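 active means primary screen active and over 50% activation in each of two duplicate runs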); settings: Fluo4 calcium fluorescence, at 1 µM; stronger effect = higher value
[3] = tested on: TRPC4 (transient receptor potential cation channel C4 beta), mouse; assay: potentiation of DAMGO EC20 TRPC4 response – cell-based, second round, Fluo-4, HEK293 TRPC4beta/mu-opioid, 1 µM, confirmation (AID 2554;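 active means primary screen hit whose fluorescence ratio, in both repeats, exceeds the weak agonist control mean by 3 SD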); settings: DAMGO EC20, Fluo-4 calcium flux, at 1 µM; stronger effect = higher value
[4] = tested on: TRPC4 beta (transient receptor potential cation channel C4), mouse; assay: potentiation of DAMGO EC20 TRPC4 response – cell-based, Fluo-4, HEK293 TRPC4beta/mu-opioid, confirmation (AID 2555;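 active means primary screen hit whose calcium fluorescence ratio, in both repeats, exceeds the weak agonist control mean by 3 SD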); settings: DAMGO EC20, Fluo-4 calcium flux, at 10 µM; stronger effect = higher value
[5] = target: Short transient receptor potential channel 4 (Mus musculus) (UniProt Q9QUQ5); assay: blockers of DAMGO-evoked TRPC4 calcium flux – cell-based, Fluo4, HEK293 TRPC4beta/mu-opioid, confirmation (AID 2636;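 active means calcium signal cut by more than 3 SD below the full-agonist control yet still positive, in both repeats and the earlier primary screen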); settings: at 10 µM; stronger effect = higher value
[6] = target: Short transient receptor potential channel 4 (Mus musculus) (UniProt Q9QUQ5); assay: blockers of DAMGO-evoked TRPC4 calcium flux – cell-based, second round, Fluo4, HEK293 TRPC4beta/mu-opioid, 1 µM, confirmation (AID 2637); settings: at 1 µM; stronger effect = higher value
[7] = target: Short transient receptor potential channel 4 (Mus musculus) (UniProt Q9QUQ5); assay: calcium entry via TRPC4 opening agents – cell-based, HEK293 TRPC4/mu-opioid, Fluo-4 calcium, dose response (AID 434937;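 active means primary screen activator hit with a dose response curve and TRPC4 channel activation at any tested dose; inactive means no activation, no dose response, or not a primary hit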)
[8] = target: Short transient receptor potential channel 4 (Mus musculus) (UniProt Q9QUQ5); assay: potentiation of DAMGO-evoked TRPC4 calcium signal – cell-based, HEK293 TRPC4/mu-opioid, Fluo-4 calcium, EC20 DAMGO, dose response (AID 434941;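 active means earlier screen potentiator hit that boosts the TRPC4 ion channel at some dose, with a dose response; inactive means no potentiation, no dose response, or not a prior hit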;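 further: calcium entry triggered by an EC20 dose of DAMGO at the co-expressed mu-opioid receptor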)
[9] = target: Short transient receptor potential channel 4 (Mus musculus) (UniProt Q9QUQ5); assay: block of DAMGO-driven TRPC4 calcium entry – cell-based, HEK293 TRPC4/mu-opioid, Fluo-4 calcium, dose response (AID 434942;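 active means primary screen inhibitor hit that blocks the TRPC4 channel at some tested dose, yielding a dose curve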)
[10] = target: Short transient receptor potential channel 6 (Mus musculus) (UniProt Q61143); assay: TRPC6 blockade by TRPC4 inhibitor hits – cell-based, HEK293, membrane potential dye, duplicate, selectivity assay for TRPC4 inhibitor project, confirmation (AID 434948;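 active means active in primary screen and both duplicates, each dropping signal beyond three positive-control SD with fluorescence still positive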); settings: HEK293 TRPC6, membrane potential dye fluorescence, at 10 µM, stimulated with maximal-effect acetylcholine; stronger effect = higher value
[11] = target: Short transient receptor potential channel 6 (Mus musculus) (UniProt Q61143); assay: TRPC6 opening by TRPC4 activator hits – cell-based, HEK293, membrane potential dye, duplicate, selectivity assay for TRPC4 activator project, confirmation (AID 434950;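 active means membrane potential signal rise above negative control mean plus 3 SD in both duplicates, also active in the earlier TRPC4 screen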;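 on activation: 0% = buffer only wells and 100% = acetylcholine maximal-effect wells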); settings: HEK293 TRPC6, membrane potential fluorescence, at 10 µM; activation: stronger effect = higher value; outcome: activation
[12] = target: Short transient receptor potential channel 6 (Mus musculus) (UniProt Q61143); assay: positive modulators of mouse TRPC6 channel – HEK293 cells, membrane potential dye, duplicate, selectivity assay for TRPC4 potentiator project, confirmation (AID 434952;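 active means compound raising the membrane signal above positive-control mean plus 3 SD in both repeats, and a primary screen hit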); settings: HEK293 TRPC6, membrane potential dye fluorescence, at 10 µM, maximal acetylcholine added after compound; stronger effect = higher value
[13] = target: Short transient receptor potential channel 4 (Mus musculus) (UniProt Q9QUQ5); assay: calcium flux activators in TRPC4/5HT1a cells, counter-screen for TRPC4 activator project, cell-based, second counter screen, HEK293 TRPC4/5HT1a, Fluo-4 (AID 434977;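 active means calcium signal rise above buffer-control mean plus 5 SD in both duplicates, and also a hit in the primary screen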;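 on activation: plate controls were assay buffer for no effect and maximal serotonin response for full effect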); settings: Fluo-4 calcium flux, at 10 µM; stronger effect = higher value
[14] = serotonin-gated TRPC4 signal block – cell-based, second counter screen, HEK293 TRPC4/5HT1a, Fluo-4, counter-screen for TRPC4 inhibitor project, confirmation (AID 434978;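 active means primary screen active whose calcium signal fell more than 3 SD beyond the full-serotonin control mean in both duplicate plates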;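 further: serotonin given first at submaximal then at maximal dose after compound preincubation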); settings: Fluo-4 calcium flux, at 10 µM, serotonin added to trigger calcium flux; stronger effect = higher value
[15] = tested on: TRPC4 (mouse), co-expressed with 5HT1a in HEK293; assay: enhancement of serotonin-evoked TRPC4 response – cell-based, second counter screen, HEK293 TRPC4/5HT1a, Fluo-4, counter-screen for TRPC4 potentiator project, confirmation (AID 434979;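 active means signal rise over 3 SD above mean of control wells given weak agonist, in both repeats and first screen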); settings: Fluo-4 calcium flux, at 10 µM, serotonin added at its EC20 dose; stronger effect = higher value
[16] = nonspecific calcium rise without TRPC4 – cell-based, HEK293 mu-opioid receptor line, counter-screen for TRPC4 activator project, confirmation (AID 449723;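 active means hit in primary screen, with calcium signal over 5 SD above buffer well mean in both duplicates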;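 further: counter screen cells carry the mu-opioid receptor alone and lack TRPC4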); settings: HEK293 mu-opioid cells, Fluo-4 calcium fluorescence, at 10 µM; stronger effect = higher value
[17] = nonspecific potentiation of DAMGO calcium response – cell-based, HEK293 mu-opioid receptor line, counter-screen for TRPC4 allosteric potentiator project, confirmation (AID 449724;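 active means calcium signal rise more than 3 SD above the low-dose agonist control mean, in both duplicate plates and the primary screen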); settings: HEK293 mu-opioid receptor cells, Fluo-4 calcium flux, at 10 µM, compound added before EC20 DAMGO stimulus; stronger effect = higher value

Short transient receptor potential channel 6 (Mus musculus), sequence (Q61143 whole entry, looked up): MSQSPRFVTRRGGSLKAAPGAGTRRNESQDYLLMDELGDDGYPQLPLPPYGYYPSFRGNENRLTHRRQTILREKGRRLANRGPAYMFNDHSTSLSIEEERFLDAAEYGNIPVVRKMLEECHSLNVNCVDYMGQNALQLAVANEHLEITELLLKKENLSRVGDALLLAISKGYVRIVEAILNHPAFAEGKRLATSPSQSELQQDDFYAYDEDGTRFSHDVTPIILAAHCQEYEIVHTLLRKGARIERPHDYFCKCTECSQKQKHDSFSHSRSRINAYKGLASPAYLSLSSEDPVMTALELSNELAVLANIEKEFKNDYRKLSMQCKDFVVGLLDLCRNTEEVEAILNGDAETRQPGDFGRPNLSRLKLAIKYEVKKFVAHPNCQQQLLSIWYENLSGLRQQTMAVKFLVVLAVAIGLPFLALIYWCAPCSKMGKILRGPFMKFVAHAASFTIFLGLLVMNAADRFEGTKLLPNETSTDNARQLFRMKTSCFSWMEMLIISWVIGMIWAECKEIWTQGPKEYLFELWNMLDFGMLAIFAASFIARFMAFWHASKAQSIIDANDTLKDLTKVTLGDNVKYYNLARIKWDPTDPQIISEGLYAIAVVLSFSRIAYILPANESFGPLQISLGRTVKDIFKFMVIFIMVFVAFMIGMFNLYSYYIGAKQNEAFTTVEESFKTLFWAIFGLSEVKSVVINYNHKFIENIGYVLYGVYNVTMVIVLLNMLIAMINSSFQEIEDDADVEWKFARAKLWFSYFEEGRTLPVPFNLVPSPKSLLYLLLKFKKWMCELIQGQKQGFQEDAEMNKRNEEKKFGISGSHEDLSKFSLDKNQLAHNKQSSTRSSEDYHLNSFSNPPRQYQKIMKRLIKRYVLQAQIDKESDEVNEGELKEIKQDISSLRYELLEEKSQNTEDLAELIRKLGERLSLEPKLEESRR
Short transient receptor potential channel 4 (Mus musculus), sequence (Q9QUQ5 whole entry, looked up): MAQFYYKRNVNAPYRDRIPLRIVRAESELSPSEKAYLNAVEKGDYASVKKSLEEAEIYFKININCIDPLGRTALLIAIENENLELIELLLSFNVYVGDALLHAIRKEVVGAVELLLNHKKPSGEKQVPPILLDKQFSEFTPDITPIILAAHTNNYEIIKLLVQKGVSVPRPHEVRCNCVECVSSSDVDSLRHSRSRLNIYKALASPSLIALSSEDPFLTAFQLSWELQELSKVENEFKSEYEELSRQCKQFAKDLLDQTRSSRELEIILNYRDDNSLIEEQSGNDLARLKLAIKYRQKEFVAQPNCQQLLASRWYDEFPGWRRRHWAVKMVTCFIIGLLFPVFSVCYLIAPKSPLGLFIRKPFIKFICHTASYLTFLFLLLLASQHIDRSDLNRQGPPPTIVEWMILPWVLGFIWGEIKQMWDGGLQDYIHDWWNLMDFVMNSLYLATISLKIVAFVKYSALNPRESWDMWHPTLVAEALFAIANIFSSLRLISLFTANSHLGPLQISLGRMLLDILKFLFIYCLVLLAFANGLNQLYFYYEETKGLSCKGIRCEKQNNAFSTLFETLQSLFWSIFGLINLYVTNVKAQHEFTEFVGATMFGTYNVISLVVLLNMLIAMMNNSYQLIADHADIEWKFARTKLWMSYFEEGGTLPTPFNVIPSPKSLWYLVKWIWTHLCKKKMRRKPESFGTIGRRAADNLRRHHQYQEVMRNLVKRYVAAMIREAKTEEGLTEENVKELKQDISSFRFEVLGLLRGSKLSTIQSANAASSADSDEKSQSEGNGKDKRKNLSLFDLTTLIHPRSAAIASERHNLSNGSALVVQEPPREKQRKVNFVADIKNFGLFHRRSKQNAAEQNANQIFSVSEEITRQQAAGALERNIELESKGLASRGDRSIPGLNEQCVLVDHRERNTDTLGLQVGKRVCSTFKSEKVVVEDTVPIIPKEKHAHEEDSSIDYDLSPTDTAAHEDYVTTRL

CC(C)(C)c1ccc(-c2nnc3sc(-c4ccccn4)nn23)cc1
active: potentiation [4] 68%
inactive: outcome [1] | outcome [2] | outcome [3] | outcome [5] | outcome [6] | outcome [7] | outcome [8] | outcome [9] | outcome [10] | outcome [11] | outcome [12] | outcome [13] | outcome [14] | outcome [15] | outcome [16] | outcome [17]

Cc1ccc(-c2nn(-c3ccccc3)cc2C(=O)Nc2ccc(C(=O)O)cc2)cc1
inactive: outcome [1] | outcome [2] | outcome [3] | outcome [4] | outcome [5] | outcome [6] | outcome [7] | outcome [8] | outcome [9] | outcome [10] | outcome [11] | outcome [12] | outcome [13] | outcome [14] | outcome [15] | outcome [16] | outcome [17]

Oc1ccccc1-c1cc(-c2ccco2)[nH]n1
inactive: outcome [1] | outcome [2] | outcome [3] | outcome [4] | outcome [5] | outcome [6] | outcome [7] | outcome [8] | outcome [9] | outcome [10] | outcome [11] | outcome [12] | outcome [13] | outcome [14] | outcome [15] | outcome [16] | outcome [17]

CN1/C(=C\C=[N+](C)c2ccccc2)C(C)(C)c2ccccc21
inactive: outcome [1] | outcome [2] | outcome [3] | outcome [4] | outcome [5] | outcome [6] | outcome [7] | outcome [8] | outcome [9] | outcome [10] | outcome [11] | outcome [12] | outcome [13] | outcome [14] | outcome [15] | outcome [16] | outcome [17]

CCOc1ccc(S(=O)(=O)N2CCN(C(=S)NC3CC3)CC2)cc1
active: potentiation [4] 9% | potentiation [15] 30.7%
inactive: outcome [1] | outcome [2] | outcome [3] | outcome [5] | outcome [6] | outcome [7] | outcome [8] | outcome [9] | outcome [10] | outcome [11] | outcome [12] | outcome [13] | outcome [14] | outcome [16] | outcome [17]

COc1cccc(OCC(=O)NC2CCCCC2)c1
inactive: outcome [1] | outcome [2] | outcome [3] | outcome [5] | outcome [6] | outcome [7] | outcome [8] | outcome [9] | outcome [10] | outcome [11] | outcome [12] | outcome [13] | outcome [14] | outcome [16] | outcome [17]
active: potentiation [4] 41% | potentiation [15] 26.3%

CC1(C)CC(=O)C(C=NCCN2CCN(C(=O)CCl)CC2)=C(O)C1
inactive: outcome [1] | outcome [2] | outcome [3] | outcome [4] | outcome [5] | outcome [6] | outcome [7] | outcome [8] | outcome [9] | outcome [10] | outcome [11] | outcome [12] | outcome [13] | outcome [14] | outcome [15] | outcome [16] | outcome [17]

O=C(CC1CCCCC1)c1c(O)c2ccccc2oc1=O
active: activation [1] 151% | activation [11] 33.5% | activation [13] 62.5% | activation [16] 30.8%
inactive: outcome [2] | outcome [3] | outcome [4] | outcome [5] | outcome [6] | outcome [7] | outcome [8] | outcome [9] | outcome [10] | outcome [12] | outcome [14] | outcome [15] | outcome [17]

Cc1cc(SCC(=O)c2cccc([N+](=O)[O-])c2)nc(=O)[nH]1
active: potentiation [4] 23% | potentiation [15] 57.9%
inactive: outcome [1] | outcome [2] | outcome [3] | outcome [5] | outcome [6] | outcome [7] | outcome [8] | outcome [9] | outcome [10] | outcome [11] | outcome [12] | outcome [13] | outcome [14] | outcome [16] | outcome [17]

CC1CC(C)CN(CCCNC(=O)c2ccc(N3CCCC3=O)cc2)C1 (stereo not given)
inactive: outcome [1] | outcome [2] | outcome [3] | outcome [4] | outcome [5] | outcome [6] | outcome [7] | outcome [8] | outcome [9] | outcome [10] | outcome [11] | outcome [12] | outcome [13] | outcome [14] | outcome [16] | outcome [17]
active: potentiation [15] 27.3%

CC[n+]1c(/C=C/c2ccc(OC(C)=O)c(OC)c2)ccc2ccccc21
inactive: outcome [1] | outcome [2] | outcome [3] | outcome [4] | outcome [5] | outcome [6] | outcome [7] | outcome [8] | outcome [9] | outcome [10] | outcome [11] | outcome [12] | outcome [13] | outcome [14] | outcome [15] | outcome [16] | outcome [17]

NS(=O)(=O)c1ccc(Oc2ccc(S(N)(=O)=O)cc2)cc1
inactive: outcome [1] | outcome [2] | outcome [3] | outcome [4] | outcome [5] | outcome [6] | outcome [7] | outcome [8] | outcome [9] | outcome [10] | outcome [11] | outcome [12] | outcome [13] | outcome [14] | outcome [15] | outcome [16] | outcome [17]

Cc1n[nH]c(C)c1Cc1c(F)cccc1Cl
inactive: outcome [1] | outcome [2] | outcome [3] | outcome [4] | outcome [6] | outcome [7] | outcome [8] | outcome [9] | outcome [10] | outcome [11] | outcome [12] | outcome [13] | outcome [14] | outcome [15] | outcome [16] | outcome [17]
active: inhibition [5] 94%

CCN(C(=O)c1cc2c(s1)-c1ccccc1OC2)c1cc(OC)ccc1OC
inactive: outcome [1] | outcome [2] | outcome [3] | outcome [4] | outcome [5] | outcome [6] | outcome [7] | outcome [8] | outcome [9] | outcome [10] | outcome [11] | outcome [12] | outcome [13] | outcome [14] | outcome [15] | outcome [16] | outcome [17]

C=CCn1c(SCCN2CCOCC2)nc2c1c(=O)[nH]c(=O)n2C
inactive: outcome [1] | outcome [2] | outcome [3] | outcome [4] | outcome [5] | outcome [6] | outcome [7] | outcome [8] | outcome [9] | outcome [10] | outcome [11] | outcome [12] | outcome [13] | outcome [14] | outcome [16] | outcome [17]
active: potentiation [15] 35.7%
